According to the supplement of paper PMC8285479:
Counter-ions that a name gives are not always drawn. ± gives the standard deviation of the averaged measurements. Over roughly 1,900 compounds, “normalised cell viability (NPI; 0 = phenylarsine oxide control, 1 = DMSO control)” has its median near 1; the lowest 2% begin near 0.039. The entries come from a sample that favours the lowest values as a whole.

Tested on: NCI-H1944
Experiment: normalised cell viability (NPI; 0 = phenylarsine oxide control, 1 = DMSO control) (fraction of DMSO control); NCI-H1944 is a non-small cell lung cancer line; higher = more viable cells (less compound toxicity)
Settings: 6 days
[1] = glucocorticoid arm: hydrocortisone 2.75 uM co-treatment, compound 1 µM
[2] = glucocorticoid arm: hydrocortisone 2.75 uM co-treatment, compound 5 µM
[3] = glucocorticoid arm: hydrocortisone 2.75 uM pre-treated 2 days and continued, compound 1 µM
[4] = glucocorticoid arm: hydrocortisone 2.75 uM pre-treated 2 days and continued, compound 5 µM
[5] = glucocorticoid arm: vehicle, compound 1 µM
[6] = glucocorticoid arm: vehicle, compound 5 µM
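Also: CTB read-out in 384-well plates, triplicate wells, NPI normalised per plate against 1 µM phenylarsine oxide (0) and 0.1% DMSO (1) controls.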

Structure (SMILES)	normalised cell viability [1]	normalised cell viability [2]	normalised cell viability [3]	normalised cell viability [4]	normalised cell viability [5]	normalised cell viability [6]
O=C1c2c(O)cc(O)cc2O[C@H](c2ccc(O)c(O)c2)[C@H]1O (racemic) [(±)-Taxifolin]	1.01 ± 0.013	0.995 ± 0.0078	1.02 ± 0.035	1.01 ± 0.012	1.017 ± 0.0058	1.017 ± 0.0058
CO[C@@]12[C@H](COC(N)=O)C3=C(C(=O)C(C)=C(N)C3=O)N1C[C@@H]1N[C@@H]12 [Mitomycin; Mitomycin C]	1 ± 0.013	0.00117 ± 0.0012	1.017 ± 0.0058	0.0028 ± 0.00069	0.9803 ± 0.0055	0.000408 ± 0.00038
O=C1c2c(O)ccc(O)c2C(=O)c2c(NCCNCCO)ccc(NCCNCCO)c21 [Mitoxantrone dihydrochloride]	0.00888 ± 0.0019	0.00352 ± 0.00052	0.145 ± 0.013	0.155 ± 0.0095	0.00324 ± 0.00091	0.00617 ± 0.003
O=C1c2ccccc2C(=O)c2c(NCCc3ccc(O)cc3)ccc(NCCc3ccc(O)cc3)c21	1.01 ± 0.012	1.02 ± 0.038	1.01 ± 0.012	1.012 ± 0.0075	1.01 ± 0.0063	1.022 ± 0.0098
O=C1c2c(O)ccc(O)c2C(=O)c2c(NCCNCCO)ccc(NCCNCCO)c21 [Mitoxantrone; Mitoxantrone dihydrochloride]	0.181 ± 0.0045	0.00493 ± 0.00072	0.65 ± 0.012	0.0166 ± 0.0015	0.0328 ± 0.004	0.00403 ± 0.00087
O=C(NCc1cccc(O)c1)Nc1nc(-c2ccncc2)cs1	0.994 ± 0.01	0.978 ± 0.021	1.01 ± 0.014	0.971 ± 0.035	0.984 ± 0.0069	0.816 ± 0.054
C=C/C(C)=C/[C@@]1(C)SC(=O)C(C)=C1O [Thiolactomycin]	0.992 ± 0.0056	0.961 ± 0.021	1 ± 0.026	0.848 ± 0.23	0.9883 ± 0.0015	0.998 ± 0.012
C=CCN1CCc2c(cc(O)c(O)c2Cl)C(c2ccccc2)C1 (racemic) [(±)-Chloro-APB hydrobromide]	0.9917 ± 0.0072	1.02 ± 0.01	0.989 ± 0.0061	1 ± 0.011	0.9943 ± 0.0021	0.99467 ± 0.00058
N#C/C(=C\c1ccc(-c2cc(Cl)ccc2Cl)o1)C(=O)Nc1cccc2ncccc12	0.971 ± 0.01	0.978 ± 0.035	0.984 ± 0.018	0.991 ± 0.014	0.9887 ± 0.0078	0.989 ± 0.012
COc1cccc(NC(=O)/C=C/c2ccc(Cl)cc2)c1	0.953 ± 0.015	0.884 ± 0.026	0.992 ± 0.029	0.941 ± 0.023	0.9757 ± 0.0093	0.9683 ± 0.0067
O=C(/C=C/C#Cc1cccc(NS(=O)(=O)c2ccccc2)c1)NO [Oxamflatin]	0.974 ± 0.015	0.599 ± 0.44	0.992 ± 0.019	0.901 ± 0.11	0.843 ± 0.17	0.509 ± 0.54
O=C(/C=C/c1cccc(S(=O)(=O)Nc2ccccc2)c1)NO [Belinostat (PXD101)]	0.9767 ± 0.0051	0.0174 ± 0.0036	1.02	0.114 ± 0.0036	0.575 ± 0.067	0.00153 ± 0.00067
N[C@H](C(=O)O)[C@H]1C[C@@H]1C(=O)O [(2S,1'S,2'S)-2-(carboxycyclopropyl)glycine]	0.99 ± 0.0046	0.979 ± 0.019	0.994 ± 0.0095	0.978 ± 0.015	0.9847 ± 0.0055	0.9883 ± 0.0097
COC(=O)[C@]12CCC(C)(C)C[C@H]1[C@H]1C(=O)C=C3[C@@]4(C)C=C(C#N)C(=O)C(C)(C)[C@@H]4CC[C@@]3(C)[C@]1(C)CC2 [Bardoxolone Methyl]	0.00114 ± 0.00058	1.08 ± 0.01	0.00366 ± 0.0014	1.1 ± 0.015	0.00138 ± 0.00077	0.858 ± 0.022
N.N.N.N.N.N.N.N.N.N.N.N.N.N.O.O.[Cl-].[Cl-].[Cl-].[Cl-].[Cl-].[Cl-].[Ru+4].[Ru+5].[Ru+5] [Ruthenium red]	0.991 ± 0.01	0.974 ± 0.021	1.01 ± 0.027	0.987 ± 0.023	0.995 ± 0.0052	0.973 ± 0.0087
CC(C)(C)NCC(O)COc1cccc2[nH]c(=O)[nH]c12 (racemic)	0.9973 ± 0.0023	0.974 ± 0.014	0.992 ± 0.015	0.988 ± 0.0076	0.9853 ± 0.0067	0.985 ± 0.0053
CC1c2cccc(O)c2C(O)=C2C(=O)C3(O)C(O)=C(C(N)=O)C(=O)C(N(C)C)C3C(O)C21 (stereo not given) [Doxycycline hydrochloride]	1	0.9303 ± 0.0093	0.99 ± 0.014	0.945 ± 0.018	0.9897 ± 0.0067	0.9743 ± 0.006
COC(=O)C(C)(N)Cc1ccc(O)cc1 (racemic) [alpha-Methyl-DL-tyrosine methyl ester hydrochloride]	1.004 ± 0.01	1.01 ± 0.034	1.01 ± 0.023	0.999 ± 0.011	0.9943 ± 0.0057	1.004 ± 0.0098
Cn1c(=O)c(F)c(Nc2ccc(I)cc2F)c2c(=O)n(C[C@@H](O)CO)cnc21	0.641 ± 0.035	0.629 ± 0.043	0.772 ± 0.028	0.757 ± 0.042	0.329 ± 0.013	0.226 ± 0.025
Cc1cc(C(=O)NOCCO)c(Nc2ccc(I)cc2F)n(C)c1=O	0.614 ± 0.018	0.565 ± 0.035	0.66 ± 0.011	0.672 ± 0.037	0.286 ± 0.014	0.279 ± 0.013
CCCNC[C@H](O)COc1ccccc1C(=O)CCc1ccccc1 [(S)-(-)-propafenone hydrochloride]	0.99967 ± 0.00058	0.9747 ± 0.0047	1.02 ± 0.026	1.02 ± 0.015	0.9967 ± 0.0058	0.995 ± 0.005
Cc1nc(C#Cc2ccnc(Cl)c2)c(C)n1-c1ccc(OC(F)(F)F)cc1	0.993 ± 0.021	0.992 ± 0.01	0.983 ± 0.015	0.9747 ± 0.004	1 ± 0.017	1 ± 0.014
O=S(=O)(NCCNCC=Cc1ccc(Br)cc1)c1cccc2cnccc12	0.985 ± 0.012	0.985 ± 0.025	1.03 ± 0.01	1.007 ± 0.0058	1.002 ± 0.0072	0.968 ± 0.016
Cc1ccccc1N1CCN(S(=O)(=O)C[C@]23CC[C@H](C[C@@H]2NC(=O)[C@@H](N)CCS(C)(=O)=O)C3(C)C)CC1 [L-368,899 hydrochloride]	0.99 ± 0.017	0.986 ± 0.024	0.998 ± 0.013	1.01 ± 0.023	0.9847 ± 0.0035	0.9993 ± 0.0095
COC[C@H](NC(=O)c1cnc(C)s1)C(=O)N[C@@H](COC)C(=O)N[C@@H](Cc1ccccc1)C(=O)[C@@]1(C)CO1 [Oprozomib (ONX 0912)]	0.208 ± 0.051	0.0253 ± 0.0081	0.7 ± 0.017	0.301 ± 0.021	0.0106 ± 0.0015	0.00109 ± 0.00065
